The full list was thinned out, with hits kept by preference.
Tg IFNy HTS: T. gondii growth inhibition under IFN-gamma | Toxoplasma gondii growth in IFN-gamma-treated host cells; hits give low values | activity change, negative = inhibition, % (concentration not given with the values) | 3.8% of 69,000 active; in the data active = activity change below about -70%, passing the limit was not always enough;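 note: host cells are HeLa cells infected with Toxoplasma gondii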
Of the large screens only hits and unclear results are named; the others gave an inactive call.

Cn1cccc1C(=O)N1CCC2(CC1)CN(S(C)(=O)=O)c1ccccc12	none
COc1ccc(OCc2nn3c(-c4cccs4)nnc3s2)cc1	none
COc1cc(CNc2ccc(N3CCOCC3)cc2)ccc1OCc1ccccc1F	none
CN1CCN(C(=O)C[C@H]2CC[C@H]3[C@@H](COC[C@H](O)CN3Cc3cccc(-c4ccncc4)c3)O2)CC1	none
CCC(C)NC(=O)c1nc(-c2ccc(C)cc2)n2c1CCCCC2 (configuration not stated)	Tg IFNy HTS -92
Cc1nnc(SCCCNC2CCC3(CCNCC3)CC2)s1	none
Fc1ccc(C(c2ccccc2)(c2ccccc2F)n2ccnc2)cc1 (configuration not stated)	Tg IFNy HTS -71
C/C=C/c1ccc([C@@H]2[C@@H](C#N)N(c3nc(CC)cs3)[C@@H]2CO)cc1	none
COCC1CN(C(=O)CCc2c[nH]c3ccccc23)CC12CCOCC2 (configuration not stated)	none
COc1ccc(-c2nc(CNS(=O)(=O)c3ccc(OC)cc3)c(C)o2)cc1	none
CCC(NC(=O)c1ccccc1-c1ccccc1)c1ccccn1 (configuration not stated)	none
COCC1CN(Cc2cc(C)on2)Cc2cn(CC3CC3)nc21 (configuration not stated)	none
CC(C)(O)C#Cc1cccc(C(=O)N2CCCCC2c2cccnc2)c1 (configuration not stated)	none
Cc1ccccc1NC(=O)c1nnn(Cc2nc(-c3ccccc3)oc2C)c1C	none
Cc1ncc(C)c(-c2cccc3ccsc23)n1	none
CN1CCN(S(=O)(=O)c2ccc(-c3cnc(N)c(C(=O)Nc4cccnc4)n3)cc2)CC1	Tg IFNy HTS -71
COc1ccccc1-c1ccc2c(c1)[C@@H]1[C@@H](CCN1C(=O)C1CCC1)[C@H](CO)N2	Tg IFNy HTS -72.0
CCN(CC)C(=O)CSc1nnc2c(n1)[nH]c1ccc(C)cc12	none
CSc1cccc(NC(=O)Cn2c(=O)ccc3cc(S(=O)(=O)N4CCC(C)CC4)ccc32)c1	none
COc1ccc(CCNC(=O)c2nnn(Cc3nc(-c4ccc(C)cc4)oc3C)c2C)cc1OC	none
Cc1ncc(CN2CCC(c3nn(C)c(=O)n3Cc3ccccc3)CC2)cn1	none
Cc1ccccc1N(Cc1nc(-c2ccccc2)oc1C)S(=O)(=O)c1cccs1	none
COCCNC(=O)c1nc(-c2cccc(F)c2)n2c1CCCCC2	none
COC(=O)c1c(NCCc2ccccc2)c2cc(F)ccc2[nH]c1=O	none
Cc1cc(C)nc(NN2C(=O)CSC2=S)n1	none
COc1cccc(-c2cc(C(=O)NC(C)c3nc(-c4cccc(C)c4)no3)on2)c1 (configuration not stated)	none
COC(=O)c1c(NCc2ccc3c(c2)OCO3)c2cccc(Cl)c2[nH]c1=O	none
CCc1ncc(C(=O)N2CCN(Cc3ncccc3C)CC2)cn1	none
CCN1C(=O)CCc2cc(NS(=O)(=O)c3ccc(Cl)c(Cl)c3)ccc21	Tg IFNy HTS -100.4
Cc1noc2ncnc(SCC(=O)c3ccc(Cl)cc3)c12	none
CCN1C(=O)CCc2cc(NS(=O)(=O)c3ccccc3Cl)ccc21	none
CCCSc1nc(N[C@@H]2C[C@@H]2c2ccc(F)c(F)c2)c2nnn([C@@H]3C[C@H](OCCO)[C@H](O)[C@H]3O)c2n1	none
O=C(c1cnc[nH]1)N1CCC2(CC(Oc3cccnc3)CO2)C1 (configuration not stated)	none
C=CCN1CCOCC2(C1)CN(CC1CC1)CCO2 (configuration not stated)	none
Cn1cc(CN(C(=O)C2CCCN(Cc3ccco3)C2)C2CC2)cn1 (configuration not stated)	none
CCCN1C(=O)CCc2cc(NC(=O)c3ccc(Cl)s3)ccc21	Tg IFNy HTS -90
CCN1C(=O)CCc2cc(NS(=O)(=O)c3cccc(C)c3)ccc21	none
CCOc1ccccc1NC(=O)c1nnn(Cc2nc(-c3cccc(OC)c3OC)oc2C)c1C	Tg IFNy HTS -79
C(=C\c1ccccc1)/CN1CCN(C(c2ccccc2)c2ccccc2)CC1	none
CCC(=O)Nc1ccc2c(c1)CCC(=O)N2CCOC	none
O=C(Cn1ncc2c(N3CCCC3)ncnc21)Nc1ccc(Oc2ccccc2)cc1	none
Cc1cccc(N2C(=O)CC(Sc3nnc(C)s3)C2=O)c1 (configuration not stated)	none
CCN1c2cc(C)ccc2-n2cccc2C12CCN(C(=O)c1ccccc1Br)CC2	none
CCOC(=O)c1c(C)nc2ccccc2c1C(=O)O	none
COc1ccc(C(=O)NCCc2sc(-c3ccc(OC)cc3)nc2C)cc1	none
N#CC1(C#N)C(c2ccccc2Cl)C(C(=O)c2ccccc2)N2C=Cc3ccccc3C21 (configuration not stated)	none
O=C1CC2C(CCN2Cc2ccc(F)cc2)N1CCN1CCOCC1 (configuration not stated)	none
Fc1ccc(N2CCCN(Cc3ccc4nonc4c3)CC2)cc1	none
COc1cc2ncnc(Nc3ccc(F)c(Cl)c3)c2cc1NC(=O)/C=C/CN1CCCCC1	Tg IFNy HTS -82
CCS(=O)(=O)N1C[C@H]2CCC[C@]2(COc2ccccn2)C1	none
Cc1[nH]c2ccccc2c1C(=O)N1CCC(CC(=O)N2CCN(c3ccccc3)CC2)CC1	none
Cn1nc(C(=O)Nc2ccc(N3CCCCC3)c(C(F)(F)F)c2)ccc1=O	none
CN1c2ccc(C3=CCCCC3)cc2[C@@H]2[C@@H](CCN2C(=O)c2ccccc2F)[C@@H]1CO	Tg IFNy HTS -76
COc1ccccc1OCC(O)CNC(C)C (configuration not stated)	none
CC(C)Cn1cncc1CNC(=O)c1cc(=O)c2ccccc2[nH]1	none
Cc1ccc2[nH]c3c(c2c1)CCc1nonc1-3	Tg IFNy HTS -99
COc1ccccc1C(=O)NCCc1sc(-c2cccc(F)c2)nc1C	none
Cc1ccc(-c2nc(Cn3nnc(C(=O)Nc4ccccc4C)c3C)c(C)o2)cc1	Tg IFNy HTS -88
Cc1nc2c(c(=O)n1C)CCN(Cc1ccc(Sc3nncn3C)o1)CC2	none
CC(C)CN1C[C@@H]2[C@@H](C1)C(=O)NC21CCN(C(=O)Nc2ccc(Cl)cc2)CC1	Tg IFNy HTS -109
Cc1cccn2c(CC(=O)NCCS(=O)(=O)N3CCCC3)cnc12	none
C=CCOC1CC2COCC(C1)N2Cc1cccc(C)c1 (configuration not stated)	none
COc1cccc(-c2nc3c(s2)CN(C(=O)Nc2ccc(OC)c(OC)c2)CC3)c1	none
COc1ccc(C(=O)Nc2cccc(-c3nc4ccccc4[nH]3)c2)cc1	none
O=S(=O)(c1ccccc1F)N1CCC(c2nc3ccc(-c4ccncc4)cn3n2)CC1	none
CSc1ccc(-c2noc(-c3c(O)c4cc(C)ccc4[nH]c3=O)n2)cc1	none
CCc1ccc(S(=O)(=O)N2CCc3nc(-c4ccc(OC)cc4)sc3C2)cc1	none
COc1cc(NC(C)CCCN)c2ncccc2c1 (configuration not stated)	none
Cc1cc(C(=O)Nc2ccc(S(N)(=O)=O)cc2)no1	Tg IFNy HTS -87
C[C@@H]1CCCCO[C@@H](CN(C)S(=O)(=O)c2ccc(Cl)cc2)[C@H](C)CN([C@@H](C)CO)C(=O)c2cc(NC(=O)Nc3ccc(C(F)(F)F)cc3)ccc2O1	none
CCc1ccccc1OCCN(C)C(=O)c1ccc(C(C)=O)cc1	none
Cc1nc(CN2CCOCC3(CN(CCO)CCO3)C2)cs1 (configuration not stated)	none
Cc1onc(-c2ccccc2)c1NC(=O)Nc1ccc(-n2ccc(C(F)(F)F)n2)cc1	none
Cn1c(=O)c(-c2nc(-c3ccccc3)no2)c(O)c2ccc(F)cc21	none
COc1ccc(C(=O)Nc2ccc3c(c2)N(C)CCC3)cc1OCc1ccccn1	none
CN1CCCC1CCNC(=O)C1(Oc2ccc3ncccc3c2)CCNCC1 (configuration not stated)	none
COc1cccc(CNC(=O)c2nnn(Cc3nc(-c4ccc(C)cc4)oc3C)c2C)c1	Tg IFNy HTS -96

High-throughput results (PubChem)
